# PubChem BioAssay (Tox21)
# Inconclusive results are not listed. A call without a number means that no potency is given here. A number with no mark means an inactive call. Calls of active or inactive are those of the source. Calls follow the shape of the dose curve; as a rule, active = well fitted activation curve with a large enough effect in the repeat runs; inconclusive = weak or mixed curves; inactive = flat fitted curve, though single readings scatter.
# Assay: A CellTox Green Cytotoxicity Assay to monitor cytotoxicity in HepG2 cells - 8 hour (AID 1224890); also: nearly all actives have a fitted effect of over 45% in size
# Conditions: CellTox Green fluorescence; series mostly up to 76.8 µM
# Description: National Center for Advancing Translational Sciences [NCATS]
# NIH Chemical Genomics Center [NCGC]
# U.S. Environmental Protection Agency [EPA]
# National Institutes of Environmental Health Sciences [NIEHS]
# National Toxicology Program [NTP]
# Cell-based models are critical for drug discovery. Determining the natural cytotoxic effects resulting from test compounds is an essential research activity. A CellTox Green Cytotoxicity Assay to monitor cytotoxicity in real time of continues cell culture during 40 hours of the compound treatment was used to screen Tox21 10K library compounds in HepG2 cells. CellTox Green Cytotoxicity Assay is a nonlytic, homogeneous, biofluorescent method to measure cytotoxicity in cell culture after experimental manipulation. The assay system uses a proprietary asymmetric cyanine dye that is excluded from viable cells but preferentially stains the dead cell's DNA. […] Viable cells produce no appreciable increases in fluorescence. Therefore, the fluorescence signal produced by the binding interaction with dead cell DNA is proportional to cytotoxicity.
# The mixture of HepG2 cell suspension and reagents were dispensed at 600cells/6 ul/well in 1536-well tissue culture treated black solid bottom plates using a Multidrop dispenser. After the assay plates were incubated at a 37 C/5% CO2 incubator for 5 hours, 23 nL of compounds dissolved in DMSO, positive and negative controls was transferred to the assay plate by a pintool work station. The plates were incubated at 37 C for 40 hours. The fluorescence intensity were measured at 0h, 8h, 16h, 24h, 32h and 40h time points using ViewLux plate reader during compound treatment.
# Potency is read from the fitted curve at half-maximal effect.
Compound,Potency,cytotoxicity increase
O=C1CC[C@H](C(=O)N2CCCCC2)N1,inactive,
CCCCCCCCCCCCCCCCCCN(C)C,inactive,
Cc1cc(C)cc([N+](=O)[O-])c1,inactive,
COc1ccc(NS(=O)(=O)c2ccc(N)cc2)nn1,inactive,
N#CCCOCCOCCC#N,inactive,
BrC/C=C/CBr,,-2.29% [at 15.8 µM]
COc1cccc2sc(N)nc12,inactive,
C=CCOc1c(Br)cc(Br)cc1Br,inactive,
CC(C)COC(=O)/C=C/c1ccccc1,inactive,
CCC(=O)c1ccc(O)cc1,inactive,
F[Si-2](F)(F)(F)(F)F,inactive,
CCCCOC(=O)[C@@H](C)Oc1ccc(Oc2ccc(C(F)(F)F)cn2)cc1,inactive,
NS(=O)(=O)c1ccccc1OC(F)(F)F,inactive,
OCCCCCCCl,inactive,
CCCCC(CC)C(=O)OC(C)C (stereo not given),inactive,
CCOC(=O)CCc1ccccc1,inactive,
NC(Cc1c[nH]c2ccccc12)C(=O)O (stereo not given),inactive,
CCCCOC(=O)C(=O)OCCCC,inactive,
Cc1ccccc1OCC1CO1 (stereo not given),inactive,
Cc1oc(=O)oc1CN1CCN(c2cc3c(cc2F)c(=O)c(C(=O)O)c2n3C(C)S2)CC1 (stereo not given),0.535 µM (active),

Compound,Potency,cytotoxicity increase
CCCCCCCCCCCCC,inactive,
CCCCC/C=C/CC(=O)OC,inactive,
O=c1cc(O)c(Cl)c[nH]1,inactive,
C=CCOc1cc(Cl)ccc1C(=O)NCCN(CC)CC,inactive,
O=P(O)(O)OCC(O)CO (stereo not given),inactive,
C[CH2][Ge]([Cl])([CH2]C)[CH2]C,inactive,
CCC(C)N (stereo not given),inactive,
Nc1cc(S(=O)(=O)O)ccc1S(=O)(=O)O,inactive,
Nc1ccc(S(=O)(=O)Nc2ccccn2)cc1,inactive,
C1=CCC(c2ccccc2)CC1 (stereo not given),inactive,
CC1=CC[C@H](CC=O)C1(C)C,inactive,
CCCCCCCCCCCCCCCC(=O)NCCO,6.01 µM (active),
C=CCCCCCCCCCCC,,4.2% [at 6.97 µM]
Nc1cc(Cl)cc(S(=O)(=O)O)c1O,inactive,
Nc1cc(C(=O)O)ccc1Cl,inactive,
CC(C)CCCCCCOC(=O)C1CCCCC1C(=O)OCCCCCCC(C)C (stereo not given),inactive,
C[C@H](CCC(=O)O)[C@H]1CC[C@H]2[C@@H]3[C@H](O)C[C@@H]4C[C@H](O)CC[C@]4(C)[C@H]3C[C@H](O)[C@]12C,inactive,
CCOC(=O)OCC/C(SC(=O)OCC)=C(\C)N(C=O)Cc1cnc(C)nc1N,inactive,
O=C1NC2NC(=O)NC2N1 (stereo not given),inactive,
c1ccc(CNc2ncnc3nc[nH]c23)cc1,inactive,
